Pf Dd2 growth – P. falciparum Dd2 growth inhibition; SYBR Green, 72 h; stronger effect = lower value; activity change, % at 10 µM; hit rate 2.3% among 94,000; in the data active = activity change below about -80%; inconclusive = no clear call, values can overlap the other calls
C diff growth – blocks growth of Clostridium difficile. Clostridium difficile clinical isolate growth, OD600, 24 h; stronger effect = lower value. growth activity, negative = inhibition, % at 16 µg/mL (by protocol). hit rate 0.25% among 86,000. AID 1259249;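 active = mean growth activity at or below -80% and every replicate also at or below -80%; inconclusive = mean at or below -80% but some replicate above -80%; inactive = mean growth activity above -80%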;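 also: 0% = DMSO wells and -100% = levofloxacin 16 µg/mL wells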
T cruzi growth-1 – T. cruzi proliferation inhibition. T. cruzi beta-gal in NIH3T3, GalScreen luminescence, 90 h. inhibition, % at 8.34 µM. hit rate 5.9% among 77,000. AID 624255;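 active = mean inhibition above about 93%, with at least 55% of replicates each passing it, limit read from the data, passing the limit was not always enough; inconclusive = only one of those two conditions holds; inactive = neither condition holds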
T cruzi growth-2 – inhibitors of T. cruzi proliferation. shares compounds with T cruzi growth-1. T. cruzi beta-gal in NIH3T3, GalScreen luminescence, 90 h. inhibition, % at 8.35 µM. hit rate 72% among 5,600;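 active = mean replicate inhibition above about 95% and at least 55% of replicates individually reaching it, limit read from the data; inconclusive = only one of the two criteria is met; inactive = neither criterion is met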
T cruzi growth-3 – Trypanosoma cruzi proliferation inhibition. shares compounds with T cruzi growth-1. T. cruzi beta-gal in NIH3T3, GalScreen luminescence, 90 h. inhibition, % at 2.09 µM. hit rate 21% among 5,600;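 active = mean inhibition above about 95%, with at least 55% of replicates also reaching it, limit read from the data; inconclusive = meets just one of the two conditions; inactive = meets neither condition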;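 also: plate controls were neutral control median for no effect and positive control median for full effect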
NIH3T3 tox – kills mouse NIH/3T3 fibroblasts; NIH/3T3 viability, CellTiter-Glo ATP luminescence, 90 h; AID 651742; hit rate 14% among 5,600; shares compounds with T cruzi growth-1; cytotoxicity (signal decrease), % at 8.35 µM;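 active = mean signal decrease across replicates above about 35% based on untreated-well scatter, with enough replicates individually passing, limit read from the data; inconclusive = no rule stated though some were filed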;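 also: 0% = median of neutral control wells and 100% = median of positive control wells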
3T3 cytotox 2 – kills mouse NIH/3T3 fibroblasts; shares compounds with T cruzi growth-1; NIH/3T3 viability, CellTiter-Glo ATP luminescence, 90 h; inhibition, % at 24.9 µM; hit rate 56% among 5,600; AID 651744;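 active = mean loss of cell viability signal at or above a set limit, and enough replicates individually reaching it; inconclusive = meets only the mean limit or only the replicate share; inactive = meets neither condition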;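 also: 0% = median of neutral control wells and 100% = median of positive control wells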
* hit, by the source's call; u = inconclusive; x = no result shown. This is a sample that favours compounds with a hit; in the whole collection about 6.8% have one here.

SMILES	Pf Dd2 growth	C diff growth	T cruzi growth-1	T cruzi growth-2	T cruzi growth-3	NIH3T3 tox	3T3 cytotox 2
C/C=C/c1ccc2c(c1)O[C@H](CN(C)C(=O)Nc1ccc(C(F)(F)F)cc1)[C@@H](C)CN([C@@H](C)CO)S2(=O)=O	-10.2	0.4	100.7*	87.7	80.7	72.6*	97.9*
C/C=C/c1cnc2c(c1)C(=O)N([C@H](C)CO)C[C@H](C)[C@@H](CN(C)Cc1ccc3c(c1)OCO3)O2	-42.6	-1.5	x	x	x	x	x
COc1cccc(C(=O)Nc2ccc3c(c2)C(=O)N(C)C[C@H](OC)[C@H](C)CN(CC2CC2)[C@H](C)CO3)c1	19.8	x	18.5	x	x	x	x
CCCC#Cc1ccc2c(c1)O[C@H](CN(C)S(=O)(=O)c1cccc(F)c1)[C@@H](C)CN([C@@H](C)CO)S2(=O)=O	-35.5	8.6	114.4*	100.4*	117.4*	0.4	104.1*
CCCNC(=O)Nc1ccc2c(c1)C(=O)N(C)C[C@H](OC)[C@@H](C)CN(Cc1cccnc1)[C@H](C)CO2	0.1	x	51.1	x	x	x	x
C[C@@H]1CCCCO[C@H](CN(C)S(=O)(=O)c2cccs2)[C@H](C)CN([C@H](C)CO)C(=O)c2cc(NC(=O)Nc3ccc(F)cc3)ccc2O1	-84.6*	-6.7	u	112.7*	99.9*	-16.2	11.5
C[C@H]1CN([C@@H](C)CO)S(=O)(=O)c2ccc(C#CC3CCCCC3)cc2O[C@H]1CN(C)C(=O)Cc1ccncc1	-17.9	x	42.1	x	x	x	x
CC(C)NC(=O)Nc1ccc2c(c1)C(=O)N([C@H](C)CO)C[C@H](C)[C@@H](CN(C)S(=O)(=O)c1ccccc1)OCCCC[C@H](C)O2	-20.0	2.3	86.7	x	x	x	x
C[C@@H]1CN([C@H](C)CO)C(=O)c2cc(NC(=O)Cc3ccccc3)ccc2O[C@@H](C)CCCCO[C@@H]1CN(C)S(=O)(=O)c1ccc(Cl)cc1	-83.7*	-0.6	108.4*	108.7*	85.3	-12.7	22.3
CCCN1[C@@H]2c3ccc(-c4ccccc4OC)c(=O)n3C[C@@H]2[C@@H](CO)[C@@H]1C(=O)N(C)C	x	2.7	53.7	x	x	x	x
O=S(=O)(Cc1ccccc1)N1CCCCN2[C@@H](CO)[C@@H](c3ccc(C#Cc4ccccc4)cc3)[C@@H]2C1	-53.6	38.7	-11.6	x	x	x	x
COc1ccc(S(=O)(=O)Nc2ccc3c(c2)C(=O)N([C@H](C)CO)C[C@H](C)[C@H](CN(C)C(=O)CCCN(C)C)OCCCC[C@H](C)O3)cc1	16.9	-2.5	12.2	x	x	x	x
COCC#Cc1ccc2c(c1)O[C@H](CN(C)S(=O)(=O)c1cccc(F)c1)[C@H](C)CN([C@@H](C)CO)S2(=O)=O	-69.2	6.1	42.2	x	x	x	x
CCC(=O)N(C)C[C@@H]1Oc2ncc(C#Cc3ccccc3OC)cc2C(=O)N([C@H](C)CO)C[C@H]1C	-32.1	1.2	74.5	x	x	x	x
CCC(=O)N1[C@H](CO)[C@H](c2ccccc2)C12CN(Cc1nccs1)C2	-12.1	-4.1	x	x	x	x	x
Cc1ccc(S(=O)(=O)N(C)C[C@@H]2OCCCC[C@H](C)Oc3ccc(NC(=O)Nc4ccc(C(F)(F)F)cc4)cc3C(=O)N([C@@H](C)CO)C[C@H]2C)cc1	-61.2	-1.4	x	x	x	x	x
C[C@H](CO)N1C[C@H](C)[C@H](CN(C)S(=O)(=O)c2ccccc2)Oc2cc(-c3cccc(F)c3)ccc2S1(=O)=O	-56.0	5.6	120.1*	96.6*	99.6*	18.9	34.2*
CN(C)C(=O)c1cccc(-c2ccc3c(c2)[C@@H]2[C@@H](CCN2C(=O)c2ccccc2F)[C@H](CO)N3)c1	-30.7	3.2	101.3*	100.7*	63.9	14.6	-18.5
CCC(=O)N1[C@H](CN(C)C(=O)CN2CCOCC2)[C@@H](c2ccccc2)[C@@H]1CO	-5.6	-1.9	15.4	x	x	x	x
CCCC#Cc1cnc2c(c1)C(=O)N([C@@H](C)CO)C[C@@H](C)[C@@H](CN(C)C(=O)NCCC)O2	28.0	0.5	25.0	x	x	x	x
O=C(C1CCCC1)N1CC[C@@H]2[C@@H](CO)Nc3ccc(-c4cccc(F)c4)cc3[C@@H]21	-37.8	65.6	x	x	x	x	x
CN(C)C(=O)c1ccc(-c2ccc3c(c2)[C@@H]2[C@@H](CCN2C(=O)c2ccc4c(c2)OCO4)[C@H](CO)N3)cc1	-8.9	2.5	u	103.8*	77.3	-25.6	-6.0
C[C@H](CO)N1C[C@H](C)[C@@H](CN(C)S(=O)(=O)c2cn(C)cn2)Oc2ccc(NC(=O)Nc3ccc(C(F)(F)F)cc3)cc2CC1=O	-17.8	-10.2	-25.4	x	x	x	x
COc1ccc(S(=O)(=O)N(C)C[C@@H]2OCCCC[C@H](C)Oc3ccc(NS(=O)(=O)c4ccccc4)cc3C(=O)N([C@@H](C)CO)C[C@@H]2C)cc1	x	-8.4	68.3	x	x	x	x
Cc1ccccc1S(=O)(=O)N1CCCCN2[C@H](C1)[C@@H](c1ccc(-c3cccc(F)c3)cc1)[C@@H]2CO	5.4	18.6	u	110.7*	64.6	28.5	73.2*
SMILES	Pf Dd2 growth	C diff growth	T cruzi growth-1	T cruzi growth-2	T cruzi growth-3	NIH3T3 tox	3T3 cytotox 2
CC(C)CC#Cc1cnc2c(c1)C(=O)N([C@@H](C)CO)C[C@@H](C)[C@H](CN(C)Cc1ccccc1F)O2	-31.4	-12.5	119.5*	108.0*	74.8	5.7	103.1*
N#Cc1ccc(-c2ccc3c(c2)[C@@H]2[C@@H](CCN2Cc2ccc4c(c2)OCO4)[C@@H](CO)N3)cc1	-63.1	-101.8*	101.2*	105.1*	102.1*	29.9	105.9*
C[C@@H]1CN([C@H](C)CO)C(=O)c2cc(NS(=O)(=O)c3cccs3)ccc2O[C@H]1CN(C)Cc1ccc(C(=O)Nc2ccccc2N)cc1	-45.8	x	92.5	x	x	x	x
COc1ccc(S(=O)(=O)Nc2ccc3c(c2)C(=O)N([C@H](C)CO)C[C@H](C)[C@H](CN(C)C(=O)Nc2ccc(C(F)(F)F)cc2)OCCCC[C@H](C)O3)cc1	-36.6	20.2	81.8	x	x	x	x
Cc1ccc(S(=O)(=O)Nc2ccc3c(c2)C(=O)N([C@H](C)CO)C[C@@H](C)[C@H](CN(C)C(=O)Nc2ccc(F)cc2)OCCCC[C@@H](C)O3)cc1	-85.3*	x	98.4*	97.3*	71.9	-1.2	25.4*
Cc1noc(C)c1S(=O)(=O)N(C)C[C@@H]1OCCCC[C@@H](C)Oc2ccc(NC(=O)C3CCCCC3)cc2C(=O)N([C@@H](C)CO)C[C@H]1C	-55.4	3.1	2.7	x	x	x	x
COc1ccc2c3c([nH]c2c1)[C@H](CO)N(C(=O)NC(C)C)CC31CN(C(=O)c2ccccn2)C1	-16.7	x	x	x	x	x	x
CC(C)C#Cc1ccc([C@H]2[C@@H](CO)N(C(=O)C3CCOCC3)[C@H]2C#N)cc1	-21.4	0.0	98.1*	106.0*	93.5	-8.1	-4.9
O=C(NCCCN1CCOCC1)[C@@H]1N[C@@H]2c3ccc(C4=CCCCC4)c(=O)n3C[C@@H]2[C@H]1CO	21.0	-1.7	52.1	x	x	x	x
O=C(C[C@H]1C[C@@H]2c3cc(NC(=O)Nc4ccc(F)cc4)ccc3O[C@@H]2[C@H](CO)O1)NCC1CC1	-5.5	3.9	-30.7	x	x	x	x
C[C@H](CO)N1C[C@H](C)[C@@H](CN(C)C(=O)Cc2ccccc2)Oc2cc(C#CC3CCCC3)ccc2S1(=O)=O	-24.5	-1.2	x	x	x	x	x
O=C(C[C@@H]1C[C@@H]2c3cc(NC(=O)C4CCOCC4)ccc3O[C@@H]2[C@H](CO)O1)NCc1cc(F)ccc1F	22.6	3.8	51.9	x	x	x	x

Assay outcomes as filed in PubChem BioAssay.
